Screening results from PubChem.
The list is not random: actives were taken first. Their share in the collection is about 2.3%.
Gli-Sufu block – blocks Gli-Sufu signaling in a luciferase reporter. Sufu-KO-LIGHT fibroblasts, Gli luciferase reporter luminescence. inhibition, % at 5 µM. actives 0.74% (n = 340,000);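 active means inhibition above about 55%, limit read from the data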
697 NFkB inh – lowers PMA/ionomycin-induced NF-kB signal in 697 B cells; 697 B-cell NF-kB luciferase reporter, 16 h; inhibition, % at 4 µM; actives 0.33% (n = 330,000); AID 435022; in the data active means inhibition above about 35%
Shn3 3UTR inh – inhibitors of Schnurri-3 3'UTR reporter in osteoblasts. Clone20 osteoblast Shn3 3'UTR firefly luciferase, 24 h. inhibition, % at 12.5 µM. actives 0.52% (n = 360,000). AID 588674;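 active means mean inhibition of at least 75% with every replicate also reaching 75%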
H9c2 TAG inh – inhibitors of triacylglycerol accumulation; H9c2 cells, Nile Red lipid (TAG) fluorescence; cells loaded with 200 µM oleic acid; inhibition, % at 12.5 µM; actives 0.66% (n = 230,000); AID 651582;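 active means pattern-corrected inhibition of lipid staining of at least 50% with the nuclear-stain viability signal not falling by more than 50%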
aSyn UTR inh – MLPCN primary screen, SNCA 5' untranslated region; alpha-synuclein 5'UTR reporter, inhibitor activity; inhibition, % (tested at 7.5 µM); actives 0.82% (n = 300,000); AID 1813; in the data active means inhibition above about 60%;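 further: H4 neuroglioblastoma cells stably carrying SNCA 5'UTR luciferase fusion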
Jurkat NFkB inh – lowers PMA/ionomycin-induced NF-kB signal in Jurkat cells; actives 0.53% (n = 330,000); inhibition, % at 4 µM; PMA/ionomycin-induced NF-kB luciferase reporter, luminescence; in the data active means inhibition above about 50%
Jurkat NFkB conf – inhibitors of the PMA/ionomycin-induced NF-kB reporter in Jurkat cells, retest | shares compounds with Jurkat NFkB inh | Jurkat NF-kB luciferase, 16 h | inhibition, % at 4 µM | actives 27% (n = 2,700) | AID 435020;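 active means inhibition reaching about 45% at 4 µM in either replicate, limit read from the data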
697 NFkB conf – lowers PMA/ionomycin-induced NF-kB signal in 697 B cells; AID 449746; actives 35% (n = 2,000); 697 B-cell NF-kB luciferase, 16 h; inhibition, % at 4 µM; shares compounds with 697 NFkB inh; in the data active means inhibition mostly above about 28%, no sharp cut-off; inactive means mostly below about 22%
A number is an active result; - = inactive; ? = inconclusive; . = no result shown.

SMILES	Gli-Sufu block	697 NFkB inh	Shn3 3UTR inh	H9c2 TAG inh	aSyn UTR inh	Jurkat NFkB inh	Jurkat NFkB conf	697 NFkB conf
COc1ccc(-c2nnc(SCC(C)C)o2)cc1	-	-	-	-	-	-	-	.
CN(c1ccc(OCCOc2ccccc2Cl)cc1)S(=O)(=O)c1ccccc1	-	-	-	-	.	-	.	.
Cc1cccc(/C(N)=N/OC(=O)c2ccc(Cl)cc2Cl)c1	-	-	-	.	-	-	-	-
O=C1C=CC(O)(c2cc(=O)c3c(O)cc(O)cc3o2)C=C1	-	-	97	-	-	89	71	-
O=C(/C=C/c1ccccc1)Nc1cccc(C(=O)O)c1	-	81.6	-	-	94.5	81.6	76.4	78.8
CC(=O)Nc1ccc(-c2ccc3nnc(C)n3n2)cc1	-	-	-	-	-	-	.	.
C[C@H](NC(=O)c1nc[nH]c1C(=O)N[C@@H](C)C(=O)OCc1ccccc1)C(=O)OCc1ccccc1	-	56	-	-	-	51	86	60
O=S(=O)(O)c1ccc(SCc2ccccc2)nc1	-	-	-	-	-	-	.	.
COc1cc(SC)ccc1C(=O)Nc1ccc2ncccc2c1	-	-	-	.	-	-	-	-
Cc1ccc(C)c(Nc2nc(-c3cccnc3)cs2)c1	-	-	-	.	-	-	.	.
Cc1ccc(N2CCN(c3cc(C)nc4nc(C)nn34)CC2)c(C)c1	-	-	-	-	-	-	.	.
Clc1ccc(-c2cn3c(n2)-c2ccccc2C3)cc1Cl	-	-	-	.	-	-	-	.
Nc1c(C(=O)Nc2cccc(F)c2)nnn1-c1ccc2c(c1)OCCO2	-	-	-	.	-	-	-	-
CN1CCN(C(=O)c2ccc3c(=O)n(Cc4ccc(Cl)cc4)c(=S)[nH]c3c2)CC1	-	-	-	.	-	-	.	.
CC(C)(C)c1ccc(C(=O)NCCOc2ccccc2)cc1	-	-	-	.	-	-	.	-
CN1/C(=C\C(=O)C[n+]2ccc3ccccc3c2)C(C)(C)c2ccccc21	-	49.4	-	.	-	83.4	78.6	-
O=c1c2ccccc2oc2cc(C#Cc3ccccn3)ccc12	-	-	-	-	-	-	-	-
CCCC(=O)Nc1ccc(-c2nc3cc(C)ccc3o2)cc1	-	-	-	-	-	-	-	-
COc1ccc(OC)c(C2C3=C(COC3=O)Nc3cc4c(cc32)OCO4)c1 (stereo not drawn)	-	43	-	.	89	77	-	39
CC(=O)c1sc(NC(=O)CCNC(=O)c2ccco2)nc1-c1ccccc1	-	-	-	-	-	-	.	.
Cc1ccc(N=Cc2sc(O)c3ccccc23)cc1	-	-	-	-	-	-	-	-
COc1cccc2c1C(=O)c1c(O)c3c(c(O)c1C2=O)C[C@@](O)(C(=O)CO)C[C@@H]3O[C@H]1C[C@H](N)[C@@H](O)[C@H](C)O1	68	87	-	-	109	94	90	92
COc1cc(C(=O)N2CCN(c3ccc([N+](=O)[O-])cc3)CC2)ccc1OCc1c(C)noc1C	-	-	-	-	-	-	.	.
CCCN(CC1CC1)C(=O)CSc1ncnc2sc(C)c(C)c12	-	-	-	.	-	-	.	.
Fc1ccc(-c2csc(Nc3ccccn3)n2)cc1	-	-	-	.	-	-	-	-
SMILES	Gli-Sufu block	697 NFkB inh	Shn3 3UTR inh	H9c2 TAG inh	aSyn UTR inh	Jurkat NFkB inh	Jurkat NFkB conf	697 NFkB conf
COc1ccccc1C(=O)Nc1nc(-c2ccc(S(=O)(=O)N3CCOCC3)cc2)cs1	66	41	89	-	-	76	61	30
CCOC(=O)c1sc2nc3c(cc2c1N)COC(C(C)C)C3 (stereo not drawn)	-	-	-	.	-	-	-	-
Cc1cc(C2=NNC(=NC3CC3)SC2)c(C)n1-c1ccccc1F	92.8	39.2	97.6	-	99.4	78.8	74.4	48.0
O=C(/C=C/c1cnc2ccccc2n1)NC12CC3CC(CC(C3)C1)C2	.	-	-	.	-	-	-	.
COc1ccc(C(=O)O/N=C(\N)c2ccccc2)c(OC)c1	-	-	-	.	-	-	.	-
COc1cc([N+](=O)[O-])cc(/C=N/NC(=O)c2ccc(NC(=O)c3ccc(C)cc3)cc2)c1O	-	81	-	-	-	86	55	77
CC(=Nc1ccccc1)c1sc2ccccc2c1O	-	-	-	.	-	-	-	-
O=C(NCCc1ccccc1F)c1ccc2c(c1)OCCO2	69.0	55.4	?	.	108.2	76.3	81.8	39.2
N/C(=N\OC(=O)c1ccccc1Cl)c1ccccc1	-	-	-	.	-	-	-	.
Cc1cccnc1Nc1nc(-c2ccccc2)cs1	-	-	-	.	-	-	-	-
C[C@H](NC(=O)c1nc[nH]c1C(=O)NC(c1ccccc1)c1ccccc1)C(=O)OCc1ccccc1	-	-	-	-	-	-	.	.
Cc1ccc(NC(=O)c2cnn(-c3ccccc3)c2C)cc1C	-	-	-	.	-	-	-	-
COc1cccc(-c2cc3onc(-c4ccccc4)c3c(=O)n2C)c1	-	-	-	-	.	-	-	-
CCOC(=O)CSc1nc2cc3c(cc2cc1C#N)OCO3	-	-	-	-	.	-	-	.
O=C1c2c(O)ccc(O)c2C(=O)c2c(NCCNCCO)ccc(NCCNCCO)c21	77.4	73.7	92.6	-	.	100.1	88.8	-
CCC(C)NC(=O)c1cc2cc3ccc(OC)cc3nc2s1 (stereo not drawn)	-	-	-	-	-	-	-	-
C(=N\Nc1nc(Nc2ccccc2)nc(N2CCOCC2)n1)/c1c[nH]c2ccccc12	-	60.5	.	.	-	82.0	-	49.0
Clc1ccccc1/C=N/NC1=Nc2cccc3cccc1c23	-	-	-	.	-	-	-	.
Clc1ccccc1Nc1nc(-c2cccnc2)cs1	-	-	-	-	-	-	-	-
CN(C)c1ccc(/C=N/NC(=O)COc2ccccc2)cc1	-	-	-	-	-	-	.	.
CC(=O)Nc1ccc(-c2nc3cc(Cl)ccc3o2)cc1	-	-	-	-	-	-	-	.
O=C(CCl)N=c1sccn1Cc1ccccc1Cl	-	104	-	76	-	91	71	94
Cc1ccc(/C(N)=N/OC(=O)c2ccc(C)cc2Cl)cc1	-	-	-	.	-	-	-	-
COc1ccc(S(=O)(=O)NCCCCC(=O)O)cc1C(=O)O	-	-	-	-	-	-	.	.
CC(=O)/C(C#N)=C1\NC(=O)C(Cc2ccccc2C)S1 (stereo not drawn)	-	-	-	-	-	-	.	-
CC(C)C(=O)Nc1ccc2nn(-c3ccccc3)nc2c1	-	-	-	-	-	-	-	-
O=C(O)c1ccccc1-c1ccccc1C(=O)Nc1ccc(-c2nc3cc(Cl)ccc3o2)cc1	-	-	-	-	-	-	.	.
CCN1CCN(C(=O)c2cc(COc3c(C)cccc3C)on2)CC1	-	-	-	.	-	-	.	.
